The subject of test [1] is PRMT1 (protein arginine N-methyltransferase 1). Put plainly: PRMT1 binders on small-molecule microarrays, primary screen, biochemical, small-molecule microarray, 635 nm fluorescence (AID 1088).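 Also: binding of Prmt1 protein to compounds spotted on small-molecule microarray slides.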 The settings on record: small-molecule microarray binding, higher = more signal.
A short description of test [2]: yeast growth modulation, basal conditions, primary screen, YJM789 clinical isolate, OD600, 24 h (AID 1089).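 Also: growth of clinical yeast isolate S. cerevisiae YJM 789 seeded 1000 cells per well; test concentration not given here.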 The settings on record: S. cerevisiae YJM789 growth, higher = more signal, called active from +8 up or from −8 down.
Test [3] can be described thus: fission yeast growth modulation, primary screen, strain 972, OD600, 24 h, no modulator (AID 1090).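 Also: basal condition with compound alone and no growth modifier present; test concentration not given here.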 To be noted: S. pombe 972 growth, higher = more signal, called active from +8 up or from −8 down.
Test [4] is described as follows: S. cerevisiae growth modulation with rapamycin, primary screen, strain BY4716, OD600, 96 h (AID 1091). Also: test concentration not given here. The settings on record: higher = more signal, called active from +8 up or from −8 down.
Test [5] deals with Torsin-1A-interacting protein 2 (Homo sapiens) (UniProt Q8NFQ8). Put plainly: LULL1 binders on small-molecule microarray, primary screen, cell lysate, human LULL1 lysate, 635/667 nm fluorescence (AID 1092).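 Also: probe is lysate of COS7 cells overexpressing human LULL1; score merges per-feature 667 nm fluorescence with signal-to-noise.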 To be noted: hLULL1 lysate binding, 635 nm fluorescence, higher = more signal.
Torsin-1A-interacting protein 2 (Homo sapiens), sequence (Q8NFQ8 whole entry, looked up): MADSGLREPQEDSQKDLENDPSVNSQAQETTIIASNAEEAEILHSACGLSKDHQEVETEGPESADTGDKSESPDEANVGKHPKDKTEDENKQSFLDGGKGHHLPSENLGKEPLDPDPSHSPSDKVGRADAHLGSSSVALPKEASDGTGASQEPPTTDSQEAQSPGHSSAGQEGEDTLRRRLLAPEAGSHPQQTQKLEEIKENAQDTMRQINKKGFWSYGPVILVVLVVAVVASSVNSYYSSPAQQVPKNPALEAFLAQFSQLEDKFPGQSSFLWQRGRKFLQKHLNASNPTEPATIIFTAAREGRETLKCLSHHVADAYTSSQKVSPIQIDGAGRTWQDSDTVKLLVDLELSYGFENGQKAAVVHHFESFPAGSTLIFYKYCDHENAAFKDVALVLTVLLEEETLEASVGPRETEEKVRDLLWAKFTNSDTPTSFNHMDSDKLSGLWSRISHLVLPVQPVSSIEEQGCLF
A short description of test [6]: E. coli growth modulation, two-sided OD650, primary screen, E. coli filamentation project, strain DRC41, 24 h (AID 1093).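 Also: MC1000 strain lacking acrAB efflux and sulA so SOS filamentation is blocked; test concentration not given here.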 The settings on record: OD650, 24 h, higher = more signal, called active from +8 up or from −8 down.
The nature of test [7]: small-molecule microarray binders of probe aLefty2, primary screen, biochemical, biotinylated probe, 635/667 nm fluorescence (AID 1094).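 Also: score merges spot fluorescence near 667 nm with spot signal-to-noise ratio.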 The settings on record: higher = more signal.
For test [8], the system named is Noggin (protein binding on small-molecule microarray). The experiment in a line: Noggin binders on small-molecule microarray, primary screen, biochemical, 635/667 nm fluorescence (AID 1095).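 Also: score merges 667 nm feature fluorescence with signal to noise over triplicate slides.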 The settings on record: 635 nm fluorescence, higher = more signal.
In test [9] the target is Neurogenic locus notch homolog protein 3 (Homo sapiens) (UniProt Q9UM47). The experiment in a line: NOTCH3 binders on small-molecule microarray, primary screen, biochemical, 635/667 nm fluorescence (AID 1096). To be noted: NOTCH3 binding, 635 nm fluorescence, higher = more signal.
Neurogenic locus notch homolog protein 3 (Homo sapiens), sequence (Q9UM47 whole entry, looked up): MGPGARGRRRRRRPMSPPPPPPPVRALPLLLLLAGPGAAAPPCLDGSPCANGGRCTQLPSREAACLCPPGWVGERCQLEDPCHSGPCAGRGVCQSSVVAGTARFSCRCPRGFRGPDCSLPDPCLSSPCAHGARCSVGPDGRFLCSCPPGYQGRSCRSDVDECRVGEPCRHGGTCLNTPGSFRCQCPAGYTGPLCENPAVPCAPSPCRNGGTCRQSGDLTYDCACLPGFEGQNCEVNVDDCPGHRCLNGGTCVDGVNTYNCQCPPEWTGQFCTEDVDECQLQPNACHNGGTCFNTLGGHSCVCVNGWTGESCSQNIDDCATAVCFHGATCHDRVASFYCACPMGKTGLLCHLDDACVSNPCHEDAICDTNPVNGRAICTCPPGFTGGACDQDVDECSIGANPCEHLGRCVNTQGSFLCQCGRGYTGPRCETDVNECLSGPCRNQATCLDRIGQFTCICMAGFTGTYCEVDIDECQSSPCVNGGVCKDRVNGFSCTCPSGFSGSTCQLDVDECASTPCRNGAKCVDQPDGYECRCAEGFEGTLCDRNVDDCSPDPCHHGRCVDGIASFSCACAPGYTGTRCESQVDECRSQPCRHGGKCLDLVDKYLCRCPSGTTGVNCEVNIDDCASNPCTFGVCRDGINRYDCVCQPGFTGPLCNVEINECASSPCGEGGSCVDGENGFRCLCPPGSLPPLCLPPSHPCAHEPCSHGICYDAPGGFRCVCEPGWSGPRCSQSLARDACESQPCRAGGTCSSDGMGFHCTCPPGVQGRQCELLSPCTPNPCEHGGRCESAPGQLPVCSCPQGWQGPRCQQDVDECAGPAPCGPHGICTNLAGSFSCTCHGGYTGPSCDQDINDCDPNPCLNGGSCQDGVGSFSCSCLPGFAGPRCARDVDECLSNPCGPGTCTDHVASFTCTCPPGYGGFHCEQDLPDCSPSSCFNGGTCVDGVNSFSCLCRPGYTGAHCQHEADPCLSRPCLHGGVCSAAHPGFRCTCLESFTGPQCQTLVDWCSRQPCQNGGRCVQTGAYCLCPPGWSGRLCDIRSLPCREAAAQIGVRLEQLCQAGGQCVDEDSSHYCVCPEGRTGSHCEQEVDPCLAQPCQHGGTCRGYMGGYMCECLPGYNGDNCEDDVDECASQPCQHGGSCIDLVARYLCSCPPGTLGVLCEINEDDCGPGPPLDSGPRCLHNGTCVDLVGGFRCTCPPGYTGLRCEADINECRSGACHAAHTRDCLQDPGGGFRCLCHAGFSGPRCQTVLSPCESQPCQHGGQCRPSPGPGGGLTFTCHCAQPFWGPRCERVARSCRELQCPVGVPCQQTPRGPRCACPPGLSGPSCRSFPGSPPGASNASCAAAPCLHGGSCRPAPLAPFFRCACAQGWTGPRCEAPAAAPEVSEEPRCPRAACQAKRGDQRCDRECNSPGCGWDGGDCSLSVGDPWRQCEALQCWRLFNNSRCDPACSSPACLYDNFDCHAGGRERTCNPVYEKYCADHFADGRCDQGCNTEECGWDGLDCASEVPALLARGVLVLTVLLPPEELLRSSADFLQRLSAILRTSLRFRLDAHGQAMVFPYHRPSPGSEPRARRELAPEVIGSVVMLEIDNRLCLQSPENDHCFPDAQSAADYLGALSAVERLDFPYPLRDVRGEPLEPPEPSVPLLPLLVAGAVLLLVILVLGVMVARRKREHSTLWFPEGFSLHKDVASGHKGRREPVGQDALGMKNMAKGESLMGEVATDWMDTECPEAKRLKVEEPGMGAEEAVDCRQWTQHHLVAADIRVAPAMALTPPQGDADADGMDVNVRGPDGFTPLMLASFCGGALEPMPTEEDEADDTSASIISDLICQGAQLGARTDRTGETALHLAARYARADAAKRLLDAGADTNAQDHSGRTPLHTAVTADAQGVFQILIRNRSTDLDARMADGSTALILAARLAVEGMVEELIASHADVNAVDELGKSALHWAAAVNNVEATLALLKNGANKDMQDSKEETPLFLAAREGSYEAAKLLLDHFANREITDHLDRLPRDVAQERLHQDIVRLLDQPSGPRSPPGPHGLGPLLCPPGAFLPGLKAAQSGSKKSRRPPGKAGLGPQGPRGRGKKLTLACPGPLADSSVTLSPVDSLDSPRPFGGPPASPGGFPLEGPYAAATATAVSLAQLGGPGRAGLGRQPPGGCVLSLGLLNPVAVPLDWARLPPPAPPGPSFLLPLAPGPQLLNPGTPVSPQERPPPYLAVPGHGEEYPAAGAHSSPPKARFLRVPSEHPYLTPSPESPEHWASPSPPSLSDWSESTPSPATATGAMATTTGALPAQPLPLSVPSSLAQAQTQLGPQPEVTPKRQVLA
The nature of test [10]: small-molecule microarray binders of probe aEGFR, primary screen, biochemical, biotinylated probe, 635/667 nm fluorescence (AID 1097).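 Also: probe is a biotinylated anti-EGFR antibody binding compounds printed on slides; score combines fluorescence near 667 nm and signal to noise of each spot.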 To be noted: higher = more signal.
The subject of test [11] is Plasmodium falciparum Sir2 (PF13_0152, Sir2A). The experiment in a line: pfSir2 binders on small-molecule microarrays, primary screen, biochemical, small-molecule microarray, 635 nm fluorescence (AID 1098).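 Also: score merges spot fluorescence intensity with its signal-to-noise ratio.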 To be noted: small-molecule microarray binding, fluorescence 635 nm; higher = more signal.
The nature of test [12]: small-molecule microarray binders of probe aDKK1, primary screen, biochemical, biotinylated probe, 635/667 nm fluorescence (AID 1099).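 Also: score merges 667nm spot fluorescence with signal to noise across triplicate slides; reference of the scale not given here.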 To be noted: higher = more signal.
Test [13] in a line: small-molecule microarray binders of probe aCHRDL2, primary screen, biochemical, biotinylated probe, 635/667 nm fluorescence (AID 1100). To be noted: higher = more signal.
A short description of test [14]: splicing luciferase reporter signal modulators, primary screen, spliceosome inhibition project, cell-based, HEK293, splice +/- reporter (AID 1101).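 Also: HEK293 cells carrying a splicing-competent luciferase reporter gene; test concentration not given here.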 The settings on record: luminescence, 24 h, higher = more signal, called active from +8 up or from −8 down.
Test [15] has as its target Fibroblast growth factor 10 (Homo sapiens) (UniProt O15520). The experiment in a line: FGF10 binders on small-molecule microarrays, primary screen, biochemical, small-molecule microarray, 635 nm fluorescence (AID 1102). The settings on record: FGF10 binding, fluorescence 635 nm, higher = more signal.
The subject of test [16] is glycogen synthase kinase-3 (GSK3A per assay name; protocol says GSK3B). The experiment in a line: GSK3 binders on small-molecule microarrays, primary screen, biochemical, small-molecule microarray, 635 nm fluorescence, GSK3A (AID 1103). Also: the record names both GSK3A and GSK3B. To be noted: small-molecule microarray binding, fluorescence 635 nm; higher = more signal.
In test [17] the target is Epidermal growth factor receptor (Homo sapiens) (UniProt P00533). Put plainly: EGFR binders on small-molecule microarrays, primary screen, biochemical, small-molecule microarray, 635 nm fluorescence (AID 1104).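 Also: score merges 667 nm emission intensity with spot signal to noise over triplicate slides.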 The settings on record: EGFR binding, higher = more signal.
Epidermal growth factor receptor (Homo sapiens), sequence (P00533 whole entry, looked up): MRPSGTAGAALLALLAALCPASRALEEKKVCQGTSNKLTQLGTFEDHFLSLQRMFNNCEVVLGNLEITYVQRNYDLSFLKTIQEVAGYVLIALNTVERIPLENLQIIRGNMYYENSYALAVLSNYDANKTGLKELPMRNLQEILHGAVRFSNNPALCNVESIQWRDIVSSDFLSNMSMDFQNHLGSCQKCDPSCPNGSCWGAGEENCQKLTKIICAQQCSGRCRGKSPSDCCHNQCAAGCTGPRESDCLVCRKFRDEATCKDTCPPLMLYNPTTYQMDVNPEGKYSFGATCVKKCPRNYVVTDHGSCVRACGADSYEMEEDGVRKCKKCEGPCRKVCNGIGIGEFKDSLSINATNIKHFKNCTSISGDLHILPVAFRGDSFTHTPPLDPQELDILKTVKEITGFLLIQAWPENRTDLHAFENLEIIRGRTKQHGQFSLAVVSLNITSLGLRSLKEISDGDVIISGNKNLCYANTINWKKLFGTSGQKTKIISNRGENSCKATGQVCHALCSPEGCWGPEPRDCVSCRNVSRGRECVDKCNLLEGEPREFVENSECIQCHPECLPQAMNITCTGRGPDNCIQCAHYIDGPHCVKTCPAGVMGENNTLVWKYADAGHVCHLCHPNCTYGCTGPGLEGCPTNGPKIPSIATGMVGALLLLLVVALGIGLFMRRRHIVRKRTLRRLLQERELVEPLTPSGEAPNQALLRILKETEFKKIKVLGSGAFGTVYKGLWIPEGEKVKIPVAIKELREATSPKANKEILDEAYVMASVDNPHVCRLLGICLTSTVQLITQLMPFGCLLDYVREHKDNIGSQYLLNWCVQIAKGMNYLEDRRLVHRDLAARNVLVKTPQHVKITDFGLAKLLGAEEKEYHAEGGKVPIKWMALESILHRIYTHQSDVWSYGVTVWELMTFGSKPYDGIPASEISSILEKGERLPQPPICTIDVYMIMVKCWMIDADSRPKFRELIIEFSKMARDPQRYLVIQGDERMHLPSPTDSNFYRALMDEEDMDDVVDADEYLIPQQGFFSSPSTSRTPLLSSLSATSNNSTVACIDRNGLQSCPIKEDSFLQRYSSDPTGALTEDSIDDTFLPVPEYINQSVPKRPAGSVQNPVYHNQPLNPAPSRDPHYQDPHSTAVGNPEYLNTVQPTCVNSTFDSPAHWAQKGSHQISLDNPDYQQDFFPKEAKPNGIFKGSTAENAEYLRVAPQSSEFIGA
The target in test [18] is Follistatin-related protein 3 (Homo sapiens) (UniProt O95633). The experiment in a line: FSTL3 binders on small-molecule microarrays, primary screen, biochemical, small-molecule microarray, 635 nm fluorescence (AID 1105).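 Also: score merges emission near 667 nm and signal to noise per printed spot across three slides.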 The settings on record: FSTL3 binding, higher = more signal.
Follistatin-related protein 3 (Homo sapiens), sequence (O95633 whole entry, looked up): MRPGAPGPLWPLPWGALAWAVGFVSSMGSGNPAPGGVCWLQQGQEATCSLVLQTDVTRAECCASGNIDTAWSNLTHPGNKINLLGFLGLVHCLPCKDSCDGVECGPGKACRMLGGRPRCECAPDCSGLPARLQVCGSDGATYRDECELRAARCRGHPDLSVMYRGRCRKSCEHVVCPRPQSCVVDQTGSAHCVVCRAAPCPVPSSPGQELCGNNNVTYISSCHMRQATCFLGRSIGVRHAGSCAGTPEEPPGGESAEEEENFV
The target in test [19] is Dickkopf-related protein 1 (Homo sapiens) (UniProt O94907). Put plainly: DKK1 binders on small-molecule microarrays, primary screen, biochemical, small-molecule microarray, 635 nm fluorescence scan (AID 1106).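 Also: score merges emission near 667 nm with signal to noise over three replicate slides.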 The settings on record: DKK1 binding, higher = more signal.
Dickkopf-related protein 1 (Homo sapiens), sequence (O94907 whole entry, looked up): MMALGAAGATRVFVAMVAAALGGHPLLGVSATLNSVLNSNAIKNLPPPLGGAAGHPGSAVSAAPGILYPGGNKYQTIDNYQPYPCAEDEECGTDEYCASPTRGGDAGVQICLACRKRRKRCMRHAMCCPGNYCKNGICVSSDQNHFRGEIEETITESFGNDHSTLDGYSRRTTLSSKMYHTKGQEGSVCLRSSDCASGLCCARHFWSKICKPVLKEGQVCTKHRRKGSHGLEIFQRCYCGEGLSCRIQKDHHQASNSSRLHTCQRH
In test [20] the test system is Inhibin beta A chain (activin A). Put plainly: INHBA (activin A) binders on microarrays, primary screen, biochemical, small-molecule microarray, 635 nm fluorescence scan (AID 1107).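 Also: mouse activin A protein probed at 4.33 µg/mL on printed slides; score merges bound-protein fluorescence near 667 nm with spot signal-to-noise.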 The settings on record: small-molecule microarray binding, higher = more signal.

Activity calls are given as the source filed them.

Fibroblast growth factor 10 (Homo sapiens), sequence (O15520 whole entry, looked up): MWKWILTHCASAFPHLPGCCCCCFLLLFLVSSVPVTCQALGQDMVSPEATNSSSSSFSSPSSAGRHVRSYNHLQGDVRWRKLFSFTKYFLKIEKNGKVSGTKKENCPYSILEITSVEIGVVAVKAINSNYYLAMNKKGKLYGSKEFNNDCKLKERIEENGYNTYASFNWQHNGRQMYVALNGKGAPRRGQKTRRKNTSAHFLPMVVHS

Consider `COC(=O)[C@@]1(Cc2ccc(F)cc2)[C@H]2c3cc(C(=O)N4CCCC4)n(Cc4ccc(Cl)c(C(F)(F)F)c4)c3C[C@H]2CN1C(=O)c1ccccc1`, for which the composite z-score in test [1] was 0.444; in test [5], 3.26; in test [7], 1.12; in [8], -0.21; in test [9], 1.07; in test [10] it was 0.915. For the same compound, the composite z-score came to 1.11 in test [11]; 2.11 in test [12]; 1.58 in test [13]; 0.879 in test [15]; 0.864 in test [16]; 0.477 in [17]. The composite z-score is 1.18 in [18], -0.652 in [19] and 0.864 in [20]. Further, the z-score in [2] was 0.307 (inactive); in test [3] it was 2.12 (inactive); in test [4] it was 3.84 (inactive); in [6], -0.482 (inactive); in test [14] it was -0.767 (inactive).

Turning to `O=C1O[C@@H](c2ccccc2)[C@@H](c2ccccc2)N2[C@@H](c3ccc(O)cc3)[C@]3(C(=O)Nc4ccc(C#CCCO)cc43)[C@@H](C(=O)O)[C@H]12`, the composite z-score was 1.57 in [1]; 2.79 in [5]; 1.55 in [7]; -0.222 in test [8]; 0.314 in test [9]; 1.07 in test [10]. Besides, the composite z-score was 1.67 in [11]; 2.56 in test [12]; 1.64 in test [13]; 0.472 in test [15]; -0.2 in test [16]; 0.363 in test [17]. In addition, the composite z-score in [18] is 1.13; in test [19] it was -0.107; in [20], 1.76. The z-score is 0.414 (inactive) in [2]; -0.571 (inactive) in test [3]; -0.265 (inactive) in [4]; 0.7 (inactive) in test [6]; -0.545 (inactive) in test [14].

As for `COc1ccc(C#Cc2ccc3c(c2)[C@]2(C(=O)N3)[C@H](C(=O)N3CCN(c4ncccn4)CC3)[C@H]3C(=O)O[C@H](c4ccccc4)[C@H](c4ccccc4)N3[C@@H]2c2ccc(O)cc2)cc1`, the composite z-score in test [1] is 1.56; in test [5] it was 2.33; in test [7] it was 0.0897; in test [8], 0.496; in [9] it was 0.853; in [10] it was -0.0573. In addition, the composite z-score is 0.707 in [11]; -0.015 in test [12]; 0.612 in test [13]; 0.557 in test [15]; 0.967 in test [16]; 0.366 in test [17]. Also, the composite z-score in test [18] was 0.743; in test [19], 0.353; in test [20] it was 0.536. The z-score in test [2] was 0.77 (inactive); in [3], 0.86 (inactive); in [4], 1.17 (inactive); in test [6] it was -0.459 (inactive); in test [14], -0.73 (inactive).

On to `O=C1C2C=CC(C(O)c3ccccn3)N(Nc3ccccc3F)C2C(=O)N1c1ccccc1` (stereo not given), for which the composite z-score in [1] is 0.0392; in [5], 1; in test [7] it was -0.0561; in test [8] it was 0.0291; in [9], -0.584; in test [10], -0.0581. Besides, the composite z-score in [11] is 0.205; in test [12], 0.19; in test [13], 0.461; in [15] it was 0.0698; in test [16] it was -0.0392; in test [17] it was 0.0563. Further, the composite z-score in test [18] is -0.0532; in test [19] it was 0.124; in test [20] it was 0.926. Also, the z-score in test [2] is 0.839 (inactive); in [3], 0.0161 (inactive); in test [4], -0.207 (inactive); in test [6], -0.717 (inactive); in [14] it was -0.0196 (inactive).

As for `O=C1C2C=CC(C(O)CCc3ccccc3)N(Nc3ccccc3)C2C(=O)N1c1ccccc1` (stereo not given), the composite z-score in [1] is 1.49; in test [5] it was 3.4; in [7] it was 0.231; in test [8], 0.0749; in [9] it was 1.02; in [10], 0.0864. Besides, the composite z-score is 0.692 in [11]; 1.18 in [12]; 1.29 in test [13]; 0.714 in test [15]; 1.26 in test [16]; -0.0133 in [17]. For the same compound, the values for the composite z-score in test [18], in test [19] and in test [20] were 0.425, -0.194 and 0.205, respectively. Also, the z-score in test [2] was 0.655 (inactive); in test [3], 0.226 (inactive); in test [4], 1.43 (inactive); in test [6], -1.88 (inactive); in test [14], 0.35 (inactive).

Values taken from PubChem BioAssay.
